Results from the supplement of paper PMC6555819.

What was measured:
Experiment in all cases: PBM binding z-score (relative to random genomic background probes); higher = stronger binding; sequences stand for … in GC…GCGATTGACAGCGTAGAATGAAGG
[1] = test system: FXR:RXRa (NR concentration 270 nM, RXRa partner concentration 90 nM)
In short: (§1)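 Binding buffer was PBS pH 7.4 with 2% milk, 0.02% Triton X-100, 1 mM DTT, 0.2 mg/mL BSA and 0.4 mg/ml salmon testes DNA. In it, ligand-free nuclear receptor dimers were incubated 1 h on custom Agilent 4×180K protein-binding microarrays carrying double-stranded probes. Antibodies against each partner (one per run) detected binding, and z-scores were calculated against random background probes after regression normalization of scanned fluorescence.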

[2] = test system: LXRa:RXRa (NR concentration 270 nM, RXRa partner concentration 90 nM)
In short: as §1

[3] = test system: LXRa homodimer (NR concentration 270 nM)
In short: as §1

[4] = test system: LXRb:RXRa (NR concentration 270 nM, RXRa partner concentration 90 nM)
In short: as §1

[5] = test system: LXRb homodimer (NR concentration 270 nM)
In short: as §1

[6] = test system: PPARa:RXRa (NR concentration 270 nM, RXRa partner concentration 90 nM)
In short: as §1

[7] = test system: PPARg:RXRa (NR concentration 180 nM, RXRa partner concentration 90 nM)
In short: as §1

[8] = test system: PPARg:RXRa 270nM:90nM, anti-RXR (NR concentration 270 nM, RXRa partner concentration 90 nM)
In short: as §1

[9] = test system: PPARg:RXRa 30nM:10nM, anti-RXR (NR concentration 30 nM, RXRa partner concentration 10 nM)
In short: as §1

[10] = test system: PPARg:RXRa 90nM:30nM, anti-RXR (NR concentration 90 nM, RXRa partner concentration 30 nM)
In short: as §1

Row | Sequence | PBM binding z-score [1] | PBM binding z-score [2] | PBM binding z-score [3] | PBM binding z-score [4] | PBM binding z-score [5] | PBM binding z-score [6] | PBM binding z-score [7] | PBM binding z-score [8] | PBM binding z-score [9] | PBM binding z-score [10]
1 | CCTACTGTGCCACGAAAGGTCATTGATTCAGTGA | 3.98 | 5.43 | 5.47 | 4.73 | 1.31 | 4.62 | 3.72 | 4.36 | 2 | 3.59
2 | CAAACTAGGTCAATAGGTCAAAGTCCGCTTCCCG | 5.97 | 5.58 | 3.46 | 4.5 | 1.42 | 5.97 | 9.53 | 7.87 | 6.52 | 8.3
3 | CGTCAAAGTTCAACTAAGCTAACGTAAAGCACGC | 6.6 | 6.23 | 4.14 | 4.26 | 2.57 | 5.08 | 4.95 | 5.46 | 1.83 | 4.48
4 | TGAATGAGGTTATAAAATCAGGGAACGTTGCAAA | 0.804 | 0.908 | -0.31 | 1.02 | 0.05 | 2.15 | 0.802 | 1.19 | 0.684 | 1.09
5 | TAGCCTAGGTCATTCAGGGGCCAGTAAAGAAAGC | 4.75 | 4.05 | 0.681 | 3.17 | 0.778 | 3.73 | 1.61 | 2.56 | 0.576 | 1.76
6 | ATATGTATGTTAAGGGTCATTCAGGTTGGTTCGC | 4.05 | 4.15 | 3.41 | 4.46 | 1.5 | 5.66 | 8.29 | 7.83 | 8.13 | 8.7
7 | TGTCAAAGTTCAAAGGTAACGTTAGTATCCACAC | 7.28 | 6.46 | 4.63 | 4.65 | 1.95 | 5.88 | 8.96 | 7.52 | 5.52 | 7.18
8 | ATATGTAGGTCACATCCGGGTCATTCAGGCTATG | 4.9 | 5.58 | 3.31 | 4.45 | 1.88 | 5.8 | 9.18 | 7.48 | 5.41 | 7.3
9 | AATACAGGGGCATCGTAGGCCAGAGTACGCACAG | 0.565 | 0.874 | 0.0851 | 1.04 | 0.436 | 1.06 | 1.13 | 0.622 | 0.174 | 0.275
10 | CGTCAAAGTTCAAGGTACCGTAACAGAAAGCAGC | 6.16 | 5.65 | 3.11 | 3.48 | 0.91 | 4.61 | 4 | 4.81 | 1.82 | 3.9
11 | ACTAGCAGGCCAAGTTTGAGTCACTCAAACAAAG | -0.527 | -0.601 | -0.503 | -0.529 | -0.797 | -0.0783 | -0.147 | -0.486 | -0.4 | -0.496
12 | CAAACTAGGTCACACAGGTCAAAGTCCGTGCGTA | 5.67 | 5.43 | 4.2 | 4.82 | 0.995 | 5.71 | 9.3 | 7.72 | 5.14 | 7.46
13 | CCTAGTTGGTCTGGAGGTCACACACCGGATATGA | 3.79 | 4.06 | 3.63 | 3.51 | 0.759 | 4.17 | 2.1 | 3.14 | 0.849 | 2.61
14 | GCAGACAGGTGAAACCCAGGTAACTCAGGGTGGC | 0.292 | -0.00475 | -0.738 | -0.364 | -0.909 | 0.818 | 0.657 | -0.0881 | -0.673 | -0.524
15 | TCTAGCAGACCAGAGGGTCACTCAAGAGGTACGG | 0.955 | 0.817 | -0.662 | 1.1 | -1.39 | 2.15 | 0.882 | 1.31 | 1.8 | 1.61
16 | GCTTACGGGTCAAAGGTTATAGCCTGAATAGAAT | 7.79 | 5.8 | 0.763 | 5.69 | 0.503 | 6.88 | 11.5 | 9.6 | 10.2 | 11.3
17 | TCTATTACTTGATTAGGGCAACCGAAACAGCGGA | 0.823 | 0.881 | 0.41 | 0.812 | 0.945 | 0.975 | 0.4 | 1.9 | 3.76 | 2.94
18 | CTATCAAGGTGAACAAGGTCGTTGATTACTATTC | 1.16 | 1.14 | -0.163 | 1.54 | -0.39 | 2.47 | 1.53 | 1.51 | 0.103 | 0.808
19 | TCTGTTAGGTCAGTTGGTCAGCTAACGAGCTGCC | 2.18 | 1.74 | 0.264 | 1.37 | 2.71 | 1.99 | 0.27 | 2.47 | 3.02 | 2.76
20 | TGACAAAGTTCAAAGGTAACGTAAGTATCCACAC | 6.96 | 6.05 | 3.28 | 4.68 | 1.41 | 5.69 | 6.2 | 6.28 | 2.97 | 5.43
21 | CGAAATAGGTCATCCAGGACAGTGAATACATTGA | 5.99 | 4.69 | 1.25 | 3.8 | 0.842 | 5.87 | 7.32 | 6.78 | 4.39 | 6.21
22 | GCGACTGGGGCAAAGCATGTTACCATAAGGTTGG | -0.69 | -0.602 | -0.362 | -0.192 | -1.06 | 0.898 | 1.61 | 2.22 | 0.294 | 1.58
23 | CAAACTAGGTCACCGGAAGGTCAAAGACCGCATG | 5.97 | 5.91 | 4.14 | 4.91 | 1.03 | 6.19 | 9.78 | 7.64 | 5.86 | 7.65
24 | TTACCAACGTGAAGGTCGTTGATCCCTCTGTAGA | 1.87 | 1.9 | 0.292 | 1.88 | -0.33 | 1.35 | 0.00743 | 0.541 | 0.511 | 0.656
25 | GCTAGCAGGCCATTTGGGTCAATCAATGACGGGC | 0.192 | 0.264 | -0.476 | 0.271 | -0.737 | 1.4 | 0.636 | 0.364 | -1.07 | -0.156
